The list is not random: actives were taken first. Their share in the collection is about 6.3%.
ATXN2 expr inh: Primary qHTS for Inhibitors of ATXN expression. HEK-293 ATXN2-luciferase reporter, luminescence, 24 h. Potency, µM (top dose mostly 57 µM), for inactives: at the highest dose activity change, negative = inhibition, hits mostly inhibitors. actives 0.72% (n = 360,000). AID 1745845, 2022; also: % is scaled to controls: 0 for no effect and ±100 for the full control effect; nearly all actives have a fitted effect of over 55% in size
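qHTS (up to 57 uM final) was run with 24 h compound exposure of reporter cells at 37 °C. Each well was multiplexed: SteadyGlo luminescence measured ATXN2-luciferase expression after a fluorogenic Gly-Phe-AFC viability readout (25 uM final).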
VP16 counter: VP16 counterscreen qHTS for inhibitors of ROR gamma transcriptional activity; actives 3.5% (n = 310,000); AID 2546, 2010; Potency, µM (highest dose often 53.6 µM), without a hit: at the highest dose activity, negative = inhibition, actives largely listed as inhibitors; Drosophila S2 Gal4-VP16 UAS-luciferase, luminescence, 20 h;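 also: Gal4-VP16 expression switched on by copper sulfate through the metallothionein promoter; % is scaled to controls: 0 for no effect and ±100 for the full control effect; nearly all actives have a fitted effect of over 50% in size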
TGFb inhibitor: qHTS for Inhibitors of TGF-b; actives 1.2% (n = 410,000); Potency, µM (doses to about 46.1 µM), inactives show at the highest dose activity, negative = inhibition, usual class: inhibitors; HepG2 CAGA-GFP TGF-b/SMAD3 reporter, GFP fluorescence, 18 h; TGF-beta stimulated, 500 pg/mL final; also: % is scaled to controls: 0 for no effect and ±100 for the full control effect; nearly all actives have a fitted effect of over 65% in size
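Inhibition was scored as loss of TGF-beta-induced (500 pg/mL final, 18 hours, 37 degrees C) GFP in HEPG2 cells carrying a CAGA-GFP reporter, in DMEM with 1% FBS. Well GFP was summed per cell; Activity was normalised to unstimulated and stimulated DMSO wells, then concentration-response fitting.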
RORgamma inh: qHTS for inhibitors of ROR gamma transcriptional activity; Drosophila S2 Gal4-RORgamma UAS-luciferase reporter, 20 h; actives 5.4% (n = 310,000); Potency, µM (highest dose often 53.6 µM), inactives show top-dose activity change, negative = inhibition, actives largely listed as inhibitors; also: % is scaled to controls: 0 for no effect and ±100 for the full control effect; nearly all actives have a fitted effect of over 60% in size
Target sequence (P51450 whole entry, looked up, the tested form may be a part): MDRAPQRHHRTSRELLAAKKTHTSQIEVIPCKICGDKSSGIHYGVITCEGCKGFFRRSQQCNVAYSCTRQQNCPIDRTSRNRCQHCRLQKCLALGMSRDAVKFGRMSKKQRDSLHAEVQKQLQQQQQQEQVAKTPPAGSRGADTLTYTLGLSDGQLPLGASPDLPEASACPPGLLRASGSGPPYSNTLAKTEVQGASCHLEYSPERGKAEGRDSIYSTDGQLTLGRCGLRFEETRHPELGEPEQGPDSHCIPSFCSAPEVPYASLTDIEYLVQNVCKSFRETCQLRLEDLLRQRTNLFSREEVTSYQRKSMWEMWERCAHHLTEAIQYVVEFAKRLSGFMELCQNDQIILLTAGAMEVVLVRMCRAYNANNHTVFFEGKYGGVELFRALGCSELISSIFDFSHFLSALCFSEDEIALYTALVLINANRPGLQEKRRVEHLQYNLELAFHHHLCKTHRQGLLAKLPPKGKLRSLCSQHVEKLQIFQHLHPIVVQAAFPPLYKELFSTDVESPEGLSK
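Luminescence from a UAS-regulated Photinus luciferase reporter in stably transfected Drosophila Schneider cells is measured; decreased signal marks ROR gamma inhibition. Fusion expression is induced by 700 uM copper sulfate for 20 hr.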
HepG2 viability: qHTS for Inhibitors of TGF-b: Cytotox Counterscreen; actives 0.76% (n = 410,000); HepG2 CAGA-GFP viability, ATP luminescence, 18 h; Potency, µM (highest dose often 46.1 µM), for the others: top-dose activity change, negative = cytotoxicity, hits mostly cytotoxic
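CellTiter-Glo luminescence gave cytotoxicity after 18 hours at 37 degrees C. The cells were HepG2 CAGA-GFP in 1% FBS DMEM, stimulated with 500 pg/mL TGF-beta after compound addition. %Activity was normalised to no-cell wells (complete cell-killing) and DMSO (no toxicity), and curves were fitted and classified.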
ATXN viability: Viability Counterscreen for Primary qHTS for Inhibitors of ATXN expression | S2 cells (HEK-293 line with an ATXN2-luciferase reporter) viability, CellTiter-Fluor protease fluorescence, 24 h | Potency, µM (top dose mostly 56.7 µM), most hits filed as cytotoxic | actives 0.49% (n = 400,000) | AID 651635, 2014; also: nearly all actives have a fitted effect of over 40% in size
Numbers without * were called inactive; i = inactive; u = inconclusive; x = no result given; ! = a repeat was not active; [ ] = dose if it differs, or a comment. Calls follow the shape of the dose curve; as a rule, active = well fitted curve in the direction sought with a large enough effect; inconclusive = small, poorly fitted or top-dose-only effect, or another doubt; inactive = no such curve, though single readings can be large; an effect the other way counts as inactive or inconclusive. Potency is read from the fitted curve at half-maximal effect.

SMILES	ATXN2 expr inh	VP16 counter	TGFb inhibitor	RORgamma inh	HepG2 viability	ATXN viability
Cc1ccccc1OCc1ccc(-c2nc(C#N)c(N3CCN(c4ccccc4)CC3)o2)o1	x	x	4%	x	-1%	x
NC(=S)N/N=C/c1ccccc1OC(=O)c1cc2ccccc2oc1=O	x	7.1µM*	-14%	7.1µM*	-49%	u
COc1cc(C2CC(=O)c3c([nH]c(C(=O)OC4CCCC4)c3C)C2)cc(OC)c1OC (stereo not drawn)	-21%	x	u	x	-20%	32µM*
CC(=O)NCCNc1ncnc2ccc(-c3c(C)noc3C)cc12	x	u	x	11µM*	x	x
CC(c1ccncn1)N(C)Cc1nc(-c2ccc(C(F)(F)F)cc2)no1 (stereo not drawn)	-9%	7.1µM*	-25%	3.2µM*	-39%	i
CC(/C=N/n1c(-c2ccccn2)n[nH]c1=S)=C\c1ccccc1	-11%	-9%	0%	3.5µM*	-40%	i
O=C(Cn1ncc2ccsc2c1=O)N1CCN(c2ccccc2)CC1	-2%	x	16%	x	-15%	i
COCCNc1nc(C)cc(-c2cc(C(=O)NCc3ccccc3)on2)n1	-6%	1%	-8%	-7%	-12%	i
Cc1ccc([N+](=O)[O-])cc1S(=O)(=O)N(C)N=Cc1cnc2ccc(Br)cn12	0.049µM*	x	x	x	x	x
CC(C)C[C@H](NC(=O)[C@H](CCCCN)NC(=O)[C@H](CCC(N)=O)NC(=O)[C@H](Cc1cnc[nH]1)NC(=O)[C@H](Cc1cnc[nH]1)NC(=O)[C@@H](N)C(C)C)C(=O)N[C@H](C(=O)N[C@@H](Cc1ccccc1)C(=O)N[C@@H](Cc1ccccc1)C(=O)N[C@@H](C)C(=O)N[C@@H](CCC(=O)O)C(=O)N[C@@H](CC(=O)O)C(=O)N[C@H](C(=O)NCC(=O)N[C@@H](CO)C(=O)N[C@@H](CC(N)=O)C(=O)N[C@@H](CCCCN)C(=O)O)C(C)C)C(C)C	x	-4%	x	2%	x	x
CCC(=O)Nc1ccc(/C(C)=N\NC(=O)c2ccc(OC)cc2)cc1	1%	-8%	8%	-25%	8%	u
Cc1ccc(S(=O)(=O)Nc2ccccc2C(O)c2ccccc2)cc1 (stereo not drawn)	-39%	-11%	u	0%	-28%	i
COc1ccccc1-c1cc(C(=O)N/N=C/c2ccoc2)c2ccccc2n1	-18%	u	3%	11µM*	-1%	i
CC(c1ccccc1F)n1cc(C(=O)NCc2ccncc2)nn1 (stereo not drawn)	2%	5%	4%	2.8µM*	10%	i
COC(=O)c1ccc(-n2cc(-c3ccc(OC)cc3)[nH]c2=S)cc1	-4%	u	-4%	3.2µM*	5%	i
COc1ccc(N2CCN(C(=S)Nc3ccc(C)cc3)CC2)cc1	-38%	-2%	-15%	10µM*	0%	u
COc1ccc(NC(=O)CSc2nncc3ccccc23)cc1	x	2%	-8%	35%	-2%	i
Oc1ccc2ccccc2c1C=Nc1ccccc1Br	x	-29%	-18%	13µM*	-16%	u
Cc1ccc(NC(=O)CC2SC3=NCCN3C2=O)cc1 (stereo not drawn)	u	11µM*	2%	u	-26%	u
Cc1ccc(-c2nnn(CC(=O)N(CC(=O)NCCC(C)C)c3ccc(F)cc3)n2)cc1	x	x	-2%	x	-9%	x
Oc1ccc(/C=N/n2c(C3CCCCC3)n[nH]c2=S)c(O)c1	-23%	-3%	-5%	-16%	-8%	i
O=C(NCCc1ccccc1)c1ccc(CSc2nc3ccncc3n2Cc2ccccc2F)cc1	-18%	x	7.1µM*	x	-19%	u
C=C1C(=O)[C@]23C[C@H]1CC[C@H]2[C@]1(C)[C@@H](OC(C)=O)CC[C@@](C)(C(=O)O)[C@H]1C[C@@H]3OC(C)=O	18µM*	x	10µM*	x	-85%	u
Cc1ccc(-c2nnc(NC3CCCC3)s2)cc1	47%	u	-11%	11µM*	2%	i
O=c1c2nc(Br)n([C@@H]3O[C@@H]4CO[P@@](O)(=S)O[C@H]4[C@H]3O)c2nc2[nH]c(-c3ccccc3)cn12	x	-10%	x	1%	x	x
SMILES	ATXN2 expr inh	VP16 counter	TGFb inhibitor	RORgamma inh	HepG2 viability	ATXN viability
Cc1ccc(NC(=O)c2ccc(COc3ccc4c(c3)CCC4)cc2)c(C)c1	-11%	8.9µM*	u	2.2µM*	-6%	u
COc1ccc(-c2cc(C(=O)Nc3cccc(C(C)=O)c3)no2)cc1OC	1%	x	33%	x	14%	i
CC(C)(C)NC(=O)C(c1ccc(-c2ccccc2)cc1)N(C[C@H]1CC[C@@H]([C@@H]2CC[C@H](CO)O2)O1)C(=O)c1ccc2ccccc2c1 (stereo partly drawn)	u	x	u	x	-89%	20µM*
COc1ccccc1C1CN(Cc2cn(C)nc2C)Cc2ccccc2O1 (stereo not drawn)	x	x	x	x	x	i
Cc1cc(=O)c2c(O)c3c(O)cc(=O)c4c3c3c(cc(O)c1c23)C(C)(C)C=4O	27µM*!	4µM*	x	7.1µM*!	x	i
O=C(OCc1cn([C@H]2CN(CC3CCCCC3)[C@@H](c3ccccc3)C[C@@H]2O)nn1)c1ccccc1	3%	x	-2%	x	-7%	i
Clc1ccc(-c2cnc3n2CCC3)cc1	14%	-6%	-12%	18µM*	-27%	i
CN(C)c1ccc(C(CNC(=O)c2ccc(C(C)(C)C)cc2)N2CCCC2)cc1 (stereo not drawn)	x	x	u	x	-67%	x
CCCCn1c(OC(=S)N(CC)CC)cc(C)nc1=S	u	x	-5%	x	-35%	x
COCCCN1C(=O)C(CC(=O)NCCCN(C)C)CC(C(=O)N(C(C)C)C(C)C)=C1C (stereo not drawn)	5%	x	-1%	x	3%	i
Cc1ccc(/C=N/Nc2nnc(Cl)c3ccccc23)cc1	37%	13µM*	-9%	3.2µM*	-17%	i
Cc1c(/C=N\NC(=O)c2ccc([N+](=O)[O-])cc2)cnn1C	-14%	3%	4%	-34%	-3%	u
O=C(Nc1ccc(Cc2ccncc2)cc1)c1ccc([N+](=O)[O-])o1	9%	x	16µM*	x	-33%	i
CC(=O)N1N=C(c2ccc(C)cc2)OC1c1ccc(Br)cc1 (stereo not drawn)	48%	-5%	2%	17%	-11%	i
O=C(CCn1c(=O)c2ccccc2n(Cc2ccccc2)c1=O)NC1CCN(Cc2ccccc2)CC1	-20%	-4%	-1%	0.11µM*	1%	u
COc1ccc(/C=N/NC(=O)c2c(C)nc3ccc(Br)cn23)cc1OC	2%	-19%	14%	5%	-3%	i
Cc1cc(C(=O)Nc2ccon2)c(C)o1	1%	-7%	7%	-2%	-12%	i
O=C(c1cc(C(F)(F)F)cc(C(F)(F)F)c1)N1CCC[C@@]2(CCN(Cc3ccccc3)C2)C1	x	-1%	x	12%	x	x
CC1CC(C)CN(CCCNC(=O)c2ccc3c(c2)N(Cc2ccccc2)C(=O)c2ccccc2S3=O)C1 (stereo not drawn)	x	-17%	u	11µM*	-94%	28µM*
Cc1ccc([N+](=O)[O-])cc1NC(=S)NC(=O)CC(C)(C)C	-8%	22µM*	-29%	6.3µM*	4%	i

Compound activity deposited in PubChem by National Center for Advancing Translational Sciences (NCATS).
